Compounds without any hit were thinned out: in the full panel of roughly 83,000, 20% have a hit.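 Step 1: grow cells in 96-well plates. Step 2: add test compound at a single concentration. Step 3: incubate 48 h. Step 4: record percent growth.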 Unmarked numbers belong to inactive results. Active and inactive are the calls of the source.

In PubChem BioAssay (NCI) one finds growth data, which are given here for 40 molecules.

This assay relates to SNB-75 CNS. Kind of assay: NCI-60 one-dose screen, 48 h (100 = growth as untreated, 0 = no growth, -100 = all killed). To be noted: 10 µM unless noted. The protocol: Growth inhibition of the SNB-75 human tumor cell line is measured as a screen for anti-cancer activity. Cells are grown in 96 well plates and exposed to the test compound for 48 hours. Compounds are tested at a single concentration, which is 10^-5 M for most compounds. The reported endpoint is percent growth (GI% or GIPRCNT), where numbers from 0 - 100% represent growth inhibition, and numbers from -100% - 0 represent cell death. For example, a value of 40 represents 60% growth inhibition. A value of 0 means no net growth occurred over the course of the experiment. A value of -40 indicates 40% of cells at the beginning of the experiment died by the end of the experiment. A value of -100 means all cells are dead at the end of the experiment.
NCI-60 Human Tumor Cell Lines Screen was performed using the standard one-dose NCI protocol, which is described in more detail at https://dtp.cancer.gov/discovery_development/nci-60/default.htm.
Compounds with GIPRCNT values below 10 were considered active. Activity score was based on GIPRCNT using the following formula: […]
Score is 0 for GIPRCNT values of 100 or above, 50 for GIPRCNT values of 0, and 100 for GIPRCNT values of -100.
Take `Nc1cc2c(cc1Cl)C(=O)c1ccccc1C2=O`: the growth was 30.9%.
The figure for `Cc1cccc(C)c1NC(=S)/N=C\c1c(O)[nH]c(=O)[nH]c1=O` is 85.1%; for `O=C(O)Cc1cccc2ccccc12` it is 82.2%; for `CCCCCC/C=C\CCCCCCCCCc1cc(O)cc(OC)c1O` it is 6.11% (active).
The figure for `COC(=O)Cc1cc(COC(C)=O)ccc1C` is 97.8%; for `CC(=O)Nc1ccc(/C=C2\SC(=S)N(/C=C(\C(C)=O)C(N)=O)C2=O)cc1` it is 82.4%.
With `CC(C)N(CCCC#N)C(C)C`, the growth is 85.2%.
Then `Nc1ncnc(Nc2ccc(C(F)(F)F)cc2)n1`, with 87.5%; and `CCCCCCCCCCC(=O)CCCCCCCCCC`, with 95.9%.
Then `CC(=O)Nc1ncc(S(=O)(=O)c2ccc([N+](=O)[O-])cc2)s1`, with 103%.
Then `Cc1c(-c2ccc(C3CCCCC3)cc2)nc2ccc(F)cc2c1C(=O)O`, with 62.7%.
With `NC(CSSCC(N)C(=O)O)C(=O)O` (stereo not given), the growth was -3.17% (active).
Then `O=C(O)Cc1ccccn1`, with 103%; and `Nc1ncnc(Nc2ccccc2)n1`, with 104%.
Then `Cc1ccc(OC(=O)c2ccccc2)cc1`, with 108%.
On to `Cc1onc(-c2ccccc2Cl)c1C(=O)Cl`, for which the growth is 78.1%.
Then `CCOC(=O)c1ccc(C(C)(C)C)cc1`, with 102%.
On to `N#C/C(=C\NC(=S)N=Nc1c(O)[nH]c2ccccc12)c1nc2ccccc2s1`, for which the growth is 85.1%.
Then `C/C(Cc1ccccc1)=N\O`, with 115%; and `FC(F)(F)c1cc(NC2=NCCN=C(Nc3cc(C(F)(F)F)cc(C(F)(F)F)c3)SS2)cc(C(F)(F)F)c1`, with 71.5%.
With `CN1CCN(C(=S)S)CC1`, the growth is 105%.
The figure for `COc1ccc2c(ccc[n+]2C)c1` is 78.3%.
Take `NC(CO)(CO)c1ccccc1`: the growth is 88.7%.
The figure for `N#Cc1ccc(OC(=O)Nc2cc(Cl)cc(Cl)c2)cc1` is -9.78% [100 µM] (active); for `CCCCCCCCCc1ccc(OC(C)=O)cc1` it is 99.4%; for `O=S(=O)(c1ccc(NC(=S)NCc2cccnc2)cc1)N1CCCCC1` it is 78.4%.
The figure for `CSc1nsc(N)n1` is 87.4%.
`NCC(O)C(O)C(O)C(O)CO` (stereo not given): the growth is 91.8%.
With `Cc1ccc(C(C)C)c(OCC(=O)O)c1`, the growth was 99.3%.
Then `O=C(O)c1cc(I)ccc1O`, with 81.8%.
Then `NNc1ncccn1`, with 80.2%; and `CCC1CCC(C)NC1` (stereo not given), with 88.6%.
The figure for `N#Cc1ccc(OC(=O)Nc2c(Cl)cc(Cl)cc2Cl)cc1` is 127%.
In the case of `CCCCN(C=S)CCCC`, the growth was 87.4%.
Then `C=CC(C)(C)n1cc(C2=C(O)C(=O)C(c3cn(C(C)(C)C=C)c4ccccc34)=C(O)C2=O)c2ccccc21`, with 67.8%.
The figure for `CCCCCCCCNC(=O)C(C)C` is 91.2%; for `Cc1ccc(S(=O)(=O)NC(=O)NCCSSCCNC(=O)NS(=O)(=O)c2ccc(C)cc2)cc1` it is 85.5%.
`COc1ccc(-c2csc(NC(=O)Nc3nc(-c4ccc(OC)cc4)cs3)n2)cc1`: the growth was 99.2%.
The figure for `O=C(Nc1ccc([N+](=O)[O-])cc1)C(=O)Nc1ccc([N+](=O)[O-])cc1` is 116%; for `Nc1ccc2ccccc2c1-c1c(N)ccc2ccccc12` it is 42.7%.
